The full ranking holds about 33,000 sequences; the median of “E-score (-0.5 to 0.5)” is about -0.054, and the highest 2% start at about 0.35. The sample holds the highest values, similar sequences and a random draw of the others, so the mix is not that of the screen.
target: T1, Stb5 (UniProt P38699); assay: PBM E-score (8-mer binding enrichment) (E-score (-0.5 to 0.5)); higher = stronger / more preferred TF binding; conditions: protein concentration: 200 nM; construct: GST-full length
T1 sequence: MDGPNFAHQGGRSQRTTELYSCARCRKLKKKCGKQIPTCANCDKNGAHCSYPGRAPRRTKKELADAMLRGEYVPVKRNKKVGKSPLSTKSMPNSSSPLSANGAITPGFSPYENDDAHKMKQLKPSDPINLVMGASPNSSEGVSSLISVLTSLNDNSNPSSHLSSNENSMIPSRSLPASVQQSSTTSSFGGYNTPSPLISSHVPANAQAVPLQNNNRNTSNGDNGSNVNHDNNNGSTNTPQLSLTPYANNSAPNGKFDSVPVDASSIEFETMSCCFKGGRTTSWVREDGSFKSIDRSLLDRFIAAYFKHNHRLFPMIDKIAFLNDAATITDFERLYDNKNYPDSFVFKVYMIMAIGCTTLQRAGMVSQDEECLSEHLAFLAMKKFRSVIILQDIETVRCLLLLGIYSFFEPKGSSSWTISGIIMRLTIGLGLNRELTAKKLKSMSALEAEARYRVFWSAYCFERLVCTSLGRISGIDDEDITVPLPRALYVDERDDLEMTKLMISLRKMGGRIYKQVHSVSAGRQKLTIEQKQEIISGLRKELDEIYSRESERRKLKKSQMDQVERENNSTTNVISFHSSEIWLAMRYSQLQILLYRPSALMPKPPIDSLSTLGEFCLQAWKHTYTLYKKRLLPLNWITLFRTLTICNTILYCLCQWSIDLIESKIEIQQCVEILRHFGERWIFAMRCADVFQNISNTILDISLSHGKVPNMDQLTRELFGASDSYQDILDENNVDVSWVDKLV
In short: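 E-scores (a modified Wilcoxon-Mann-Whitney statistic) were assigned by the Universal PBM Analysis Suite to every ungapped eight-base word pooled with its reverse complement. The input came from universal all-10-mer Agilent arrays made double-stranded by primer extension and probed with GST-tagged yeast transcription factors at about 100-200 nM. Fluorescent anti-GST detected bound protein, and masliner normalised the scans.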

Sequence	PBM E-score
CATACCGA	0.279
GGCGGACC	0.412
ACTTAAAC	-0.0316
AATGAATA	0.0406
AGGGCCGG	0.271
ATAGCCCA	-0.245
CAAGGCTG	-0.26
AGGGGCTA	-0.0747
CGGGCCTC	0.108
ATGACCGG	0.308
CCAAGTAG	-0.293
CCTTGGTA	0.0875
ACACCGGA	0.402
CCACCGTC	0.246
GATATAGA	-0.162
ATAAGCCA	-0.107
AAAGCCCG	0.457
AGACCTTC	-0.109
ATAACCCG	0.228
AGTCGGGG	0.363
GGCCTAGA	-0.147
AGCCGCCC	0.144
CCCCGGTA	0.298
ACCGTCTC	0.0885
AAACCCGT	0.318

Sequence	PBM E-score
CCTCTATA	-0.232
AAGTCCTA	0.0926
ACCCCGGA	0.308
ATAAGGCC	0.359
CGCGGCAC	0.288
TCCGCGGA	0.144
ACCCCAAA	-0.179
CGGTGCCA	0.414
CACATCTG	-0.103
GAAGGCAA	-0.234
CACAAAAG	0.0345
TCCCGCCA	0.205
AACCCCGG	0.453
AAGGACCA	-0.0213
ACCTTAAT	0.0412
CCAGTATA	-0.066
GGGGTGCA	0.0203
GACCAAAC	-0.0734
CGGGTTTC	0.273
ATTCGCGG	0.171
ACGATTAC	-0.161
AGCCCGAC	0.373
CGGACGTC	0.0917
CCGACGGA	0.394
CCCGGCTA	0.337

Sequence	PBM E-score
AACGTTGT	-0.107
AAGTAGCG	0.0894
AGCATCGG	0.214
ACCGCGAT	0.346
GTCGGTCA	0.259
AATTACCG	0.395
AGGACCGA	0.33
TAGCCCGA	0.171
ACTCAAGG	-0.223
GTTTGGGA	-0.2
CCATGGGC	-0.0701
CGGAGTGC	0.198
CCGACCGC	0.284
GGAATAAC	0.177
CCCCGGGC	0.265
AACGACGG	0.242
AAAGTAAG	-0.119
ATCACCTG	0.0314
AGCGGTCC	0.327
CATACTGC	-0.045
ACGGTGCA	0.127
CCGTGTTC	0.137
ATCGGACC	0.398
GCTGGCCC	-0.184
CGGCTCTC	-0.0773

Sequence	PBM E-score
ACCAAACG	0.0282
CCCCGCTA	0.399
AACTTCAC	-0.293
GCCCGTTA	0.228
AACCGTAG	-0.118
AACACCCT	-0.128
ATGCCGGG	0.287
AGGCCCGA	0.314
AGACCCGC	0.36
CTCCGCCA	0.293
AGCCGGCA	0.256
AACGCCCG	0.24
GGCCGCCC	0.253
CGCCGTTA	0.356
ACCGATAG	0.167
CGACTAAC	0.00814
AGACCCCC	-0.165
AAACCGCC	0.302
AGGTGCGA	0.0754
TCCTCCGA	0.157
AATCGGAC	0.362
CGTCGTAC	0.0941
CGGCGACG	0.194
AGTGATAC	-0.128
ATTACCTG	-0.0469

Sequence	PBM E-score
TAACTCTA	-0.0643
ACCTTTAG	0.0714
AGCCTTAA	-0.0403
AATACCCT	-0.00882
ACTGGGGG	-0.28
ACACCGTA	0.346
AAAACGGC	0.21
AAACGCCA	-0.046
CGGCGGTA	0.451
CACCGCGC	0.401
CGGCCTCC	0.129
GGCGGCAC	0.343
ACCGGGGC	0.359
CTGGTTAA	-0.102
CAGCGGCG	0.326
GCACCGAC	0.45
ATCGGCAT	0.363
CACCGTTC	0.368
CAGCTGAG	-0.231
CACCGCTC	0.402
GAGTCCCC	-0.12
CCATGGCA	-0.0516
CTCCGCTA	0.349
ACCAAAAG	-0.113
AGGTGTTC	-0.101

Sequence	PBM E-score
CTCCTGTC	-0.26
CGCGGTAG	0.249
CTTACCCC	0.222
CTTTGACA	-0.135
GCCCCCGC	0.256
AACTCCGG	0.436
GATGCCCA	-0.136
CGGTCTAA	0.23
GATGCCGA	0.332
ATCACCGG	0.37
ACTGTATG	-0.0542
AACGGGGA	0.288
TCTTTCAA	-0.0737
CCGGGGTA	0.268
GTCACCGA	0.285
CATATCCG	0.15
CCCCTCAC	-0.231
CATCTAGG	-0.139
CGGGGTTC	0.388
ACGCTTAG	-0.072
CGGCATGC	0.273
GAGCGGAC	0.376
GGGGCGGA	0.293
TACACCTA	-0.109
CCGTTACC	0.19

Sequence	PBM E-score
ACCGACAC	0.361
ATAGAAGA	-0.05
ATCGGAGA	0.33
GCACGTGA	-0.337
CCTTTTGA	-0.106
AAGCTGAA	-0.152
TGTCCCAA	-0.0294
TACCGGTA	0.36
ACGGGTAG	-0.0642
GGGGAGTA	0.0545
CTCGATGC	-0.2
CAGCCATA	-0.263
CGGCTATA	0.367
GCCCGACC	0.306
ACTAGCCC	0.15
CGGGTGTC	0.00649
CGGGGACC	0.051
CACCGGCC	0.318
ACCGACAT	0.322
GACAACTA	-0.06
ACCCCGTC	0.381
CACGCCGC	0.293
GGCGGTCA	0.342
ATATGAAA	-0.119
CGGTACTA	0.474

Sequence	PBM E-score
CCGATACA	0.28
CGTCTTAA	-0.0278
CGGGGGTA	0.451
AGGTCCGG	0.382
CGAAATTA	-0.0454
ACCCTTTG	0.0498
ATCTCCCC	0.0718
ATACTCCC	0.339
CGCGGTAC	0.34
GTGGCACA	-0.325
AAAATCAC	-0.092
GCCCGCCC	0.271
ACAGTACG	-0.197
TACTACAA	-0.0615
AACGCCTT	-0.00961
AGGCCGTG	0.212
CACGACGG	0.168
ATATCCGA	0.37
CGCGGACC	0.319
CGAAAGAA	0.0281
CTATTCCC	0.136
AGTGGCGG	0.292
AAACTCCT	0.0448
GCACCGAA	0.358
ACCGGTAT	0.336

Sequence	PBM E-score
ACTCCGAT	0.344
CCCTTGGC	-0.224
ATAGCGCC	0.361
ACGCCTAG	-0.0889
GGTACTTA	0.233
AGATTCAA	-0.16
CCTGCCCC	0.0235
ACTCCGGA	0.355
GGCAGCTA	-0.0896
ATTCCCGG	0.319
AAACCGAC	0.222
TGACGTCA	0.158
GGCCGGCA	0.289
ACCACAGA	-0.0655
ATTACCGG	0.371
CCTCCTTC	-0.213
CGGTCGGC	0.352
CGGAGCTA	0.446
ATCTCCAC	0.0569

Source: the supplement of paper PMC3334620
